The source of these data is ChEMBL document CHEMBL3433997, “St. Jude Leishmania screening dataset” (2016).

What all share (type): functional
Assay [1] concerns the target Solute carrier family 2, facilitated glucose transporter member 1 (Homo sapiens) (UniProt P11166). The experiment in a line: ST_JUDE_LEISH: Cytotoxicity at 2uM final concentration against transgenic Leishmania Mexicana promastigotes LmGLUT1 that are glucose transport deficient and complemented with the human glucose transporter GLUT1. Activity is measured by DNA content using SYBR green in vitro.

In assay [2] the target is Hexose transporter 1 (Plasmodium falciparum) (UniProt O97467). The experiment in a line: ST_JUDE_LEISH: Cytotoxicity at 2uM final concentration against transgenic Leishmania Mexicana promastigotes LmPfHT that are glucose transport deficient and complemented with the Plasmodium falciparum hexose transporter. Activity is measured by DNA content using SYBR green in vitro.

The target of assay [3] is Glucose transporter (Leishmania mexicana) (UniProt O61059). Briefly: ST_JUDE_LEISH: Cytotoxicity at 2uM final concentration against transgenic Leishmania Mexicana promastigotes LmGT2 that are glucose transport deficient and complemented with the L. Mexicana glucose transporter 2. Activity is measured by DNA content using SYBR green in vitro.

Solute carrier family 2, facilitated glucose transporter member 1 (Homo sapiens), sequence (P11166 whole entry): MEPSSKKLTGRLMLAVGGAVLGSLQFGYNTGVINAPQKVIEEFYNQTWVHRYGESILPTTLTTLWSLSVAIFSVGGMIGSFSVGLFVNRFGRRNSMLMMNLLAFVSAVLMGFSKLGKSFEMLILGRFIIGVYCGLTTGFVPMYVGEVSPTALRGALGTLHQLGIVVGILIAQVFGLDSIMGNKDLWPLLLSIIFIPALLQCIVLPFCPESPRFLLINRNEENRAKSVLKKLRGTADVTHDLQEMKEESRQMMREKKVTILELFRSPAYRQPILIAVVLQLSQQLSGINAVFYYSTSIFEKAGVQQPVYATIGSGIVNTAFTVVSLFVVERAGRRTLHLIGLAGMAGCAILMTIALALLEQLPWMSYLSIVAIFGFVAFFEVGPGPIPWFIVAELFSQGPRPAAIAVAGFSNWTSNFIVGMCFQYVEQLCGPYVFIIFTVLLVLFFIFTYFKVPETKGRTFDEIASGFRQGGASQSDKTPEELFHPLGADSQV

`O=C(NCc1ccc(C(F)(F)F)cc1)c1cccc(-c2nnc(-c3cccc(-c4cncnc4)c3)o2)c1`: the inhibition was determined as 9.91% in assay [1], 4.62% in assay [2] and 4.68% in assay [3].

`O=C(NCCCCCN1CCC(c2c[nH]c3ccccc23)CC1)Nc1ccc(I)cc1`: the inhibition worked out at 11% in assay [1], 5.79% in assay [2] and 9.45% in assay [3].

As for `CNc1ccc(CNCc2cccc(-c3ccc(-c4nc5ccccc5[nH]4)s3)c2)cc1`, the inhibition in assay [1] was determined as 1.37%; in assay [2] it was 1.02%; in assay [3], 0.87%.

`COc1cc(C)c(NC(=O)c2cccc3c(=O)c(C)c(-c4ccccc4)oc23)cc1OC`: the inhibition in assay [1] was 6.49%; in assay [2], -0.38%; in assay [3] it was -1.52%.

For the compound `O=C(Nc1ccc(-c2cccc(CN3CCC(O)CC3)c2)cc1)c1cccc(Cl)c1`, the inhibition in assay [1] stood at 24.1%; in assay [2], 17.8%; in assay [3], 16.8%.

Regarding `O=C(Nc1ccc(N2CCNCC2)nc1)c1oc(-c2ccccc2)nc1C(F)(F)F`, the inhibition in assay [1] was found to be 2.9%; in assay [2], 3.6%; in assay [3], 0.32%.

As for `COc1ccccc1Cn1ccnc1SCC(=O)Nc1cccc(C(F)(F)F)c1`, the inhibition is 0.58% in assay [1], 0.38% in assay [2] and -0.75% in assay [3].

`COc1ccc(-c2onc(C(F)(F)F)c2-c2cc3ccccc3o2)c(O)c1`: the figures for the inhibition in assay [1], in assay [2] and in assay [3] were 0.61%, 0.82% and 0.58%, respectively.

In the case of `O=C(c1cccc(Br)c1)N1CCN(c2ccc([N+](=O)[O-])c(NC3CC3)c2)CC1`, the inhibition is 4.9% in assay [1], 4.63% in assay [2] and 1.63% in assay [3].

Turning to `Cc1ccc2nc(-c3ccc(/C=C/C(=O)NC4CCN(Cc5ccccc5)CC4)cc3)[nH]c2c1C`, the inhibition came out at 8.42% in assay [1], 8.63% in assay [2] and 9.58% in assay [3].

`CN(CCCCN)Cc1ccc(-c2ccc(Cl)cc2)cc1`: the inhibition in assay [1] is 21.7%; in assay [2], 19.1%; in assay [3], 10.5%.

In the case of `O=C(Nc1ccccc1)OCCOc1ccc(CC2SC(=O)NC2=O)cc1` (centres undefined), the inhibition came out at 2.13% in assay [1], 3.76% in assay [2] and 2.23% in assay [3].

For the compound `CN(C)Cc1ccc(O)c(-c2ccc(C(C)(C)C)cc2)n1`, the inhibition in assay [1] was -0.79%; in assay [2] it was 0.1%; in assay [3], 2.74%.

Usually inhibition stands for the drop in the measured response relative to a control, in per cent.
